The text below walks through data of PubChem BioAssay (NCATS).

SMILES strings stand for the structures. “And” between values parts separate entries of the source, which are not always exact repeats. Identical values can stand only once. Records with an inconclusive call do not appear. More than one record can exist for a structure, and the calls need not agree. The source made the active and inactive calls. Unless noted, the call rests on the fitted dose curve; in most records, active means well fitted curve in the direction sought with a large enough effect; inconclusive means small, poorly fitted or top-dose-only effect, or another doubt; inactive means no such curve, though single readings can be large; an effect the other way counts as inactive or inconclusive.

A short description of assay [1]: Identifying Small Molecule Inhibitors of Pancreatic Cancer Stem Cells (Panc1, Adherent) (AID 1259362).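 Further: compound exposure lasted 48 h before the viability read.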 Particulars: Potency: viability. The method, boiled down:
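Endpoint: ATP-based luminescence, 48 h drug exposure. Bortezomib at 9.2 uM final as full-kill control; DMSO vehicle as negative control; activity normalized between vehicle and cell-free wells.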

Assay [2] is described as follows: P-glycoprotein substrates identified in KB-8-5-11 adenocarcinoma cell line, qHTS therapeutic library screen (AID 1346987). Further: series mostly up to about 44 µM; nearly all actives have a fitted effect of over 65% in size. Summed up: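 Luminescence from CellTiter-Glo, read 5 min after addition, quantified survival of KB-8-5-11 (P-gp-overexpressing) cells exposed to compounds for 72 h. AC50 was derived from concentration-response curves.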
A general note: In qHTS, concentration-response curves come from the screen itself.

The nature of assay [3]: NS1 protein of Zika virus - qHTS assay to identify small molecule inhibitors in human HEK 293 cells (AID 1347053). Further: nearly all actives have a fitted effect of over 55% in size. Further: potency means the concentration at half of the fitted maximal effect. Summed up: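 Readout was TR-FRET using paired anti-NS1 antibodies after 24 h infection of HEK 293 cells with ZIKV MR766 (MOI = 0.5). Compound preceded virus by 1 h; reduced signal reflects lower NS1 expression.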
For assay [4], the target named is T1, Tyrosine-protein phosphatase non-receptor type substrate 1 (Homo sapiens) + Leukocyte surface antigen CD47 (Homo sapiens) (UniProt P78324+Q08722). Description: CD47-SIRPalpha protein protein interaction - LANCE assay qHTS validation (AID 1347057; active means well fitted curve in the direction sought with a large enough effect in the signal ratio, with a control signal flat, not every such curve was filed as active; the % refers to the signal ratio; further: series mostly up to about 38 µM). The method, boiled down:
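Inhibition of soluble CD47/SIRPalpha ectodomain association by titrated compounds, measured as 665/615 nm time-resolved FRET ratio after sequential 30 min room-temperature incubations.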
In general terms: TR-FRET usually uses a lanthanide donor and a delayed reading to cut background.

The target of assay [5] is T1, Tyrosine-protein phosphatase non-receptor type substrate 1 (Homo sapiens) + Leukocyte surface antigen CD47 (Homo sapiens). Description: CD47-SIRPalpha protein protein interaction - HTRF assay qHTS validation (AID 1347058; active means well fitted curve in the direction sought with a large enough effect in the signal ratio, not every such curve was filed as active; the % refers to the signal ratio; further: series mostly up to about 38 µM). The method, boiled down: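 Soluble extracellular domains (6His-CD47, Avi-tag-biotinylated SIRPalpha) in PBS pH 7.4 with 0.05% IGEPAL CA-630. Compounds were preincubated 30 min at RT with CD47 and anti-His-Eu, then SIRPalpha and SAV-XL665 were added. TR-FRET 665/615 ratio.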

The target is the same in assay [6]. Description: CD47-SIRPalpha protein protein interaction - Alpha assay qHTS validation (AID 1347059).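 Further: bead proximity luminescence from CD47 binding SIRPalpha after compound preincubation with SIRPalpha.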 Summed up:
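AlphaScreen signal between CD47-His (12.5 nM) and biotin-SIRPalpha (25 nM) soluble extracellular domains, bead-captured via Ni-NTA and streptavidin. Compounds, in 7-point titrations, met SIRPalpha 30 min before CD47; PBS pH 7.4 with 0.05% IGEPAL.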

Assay [7] can be described thus: qHTS for Inhibitors of the Functional Ribonucleoprotein Complex (vRNP) of Lassa (LASV) Arenavirus: LASV Primary Screen - GLuc reporter signal (AID 1347082; calls by dose curve; tested in HEK293 reporter line; further: series mostly up to about 57 µM; nearly all actives have a fitted effect of over 60% in size).
The nature of assay [8]: qHTS for Inhibitors of the Functional Ribonucleoprotein Complex (vRNP) of Lassa (LASV) Arenavirus: Viability assay - alamar blue signal for LASV Primary Screen (AID 1347083; calls by dose curve; tested in HEK293 reporter line; further: series mostly up to about 57 µM; nearly all actives have a fitted effect of over 80% in size).
Assay [9] can be described thus: qHTS for Inhibitors of the Functional Ribonucleoprotein Complex (vRNP) of Lymphocytic Choriomeningitis Arenaviruses (LCMV): Viability assay - alamar blue signal for LCMV Primary Screen (AID 1347085; calls by dose curve; tested in HEK293 reporter line; further: series mostly up to about 57 µM; nearly all actives have a fitted effect of over 80% in size).
Assay [10] has as its target Nucleoprotein (Lymphocytic choriomeningitis virus (strain Armstrong)) (UniProt P09992). Description: qHTS for Inhibitors of the Functional Ribonucleoprotein Complex (vRNP) of Lymphocytic Choriomeningitis Arenaviruses (LCMV): LCMV Primary Screen - GLuc reporter signal (AID 1347086; calls by dose curve; further: series mostly up to about 57 µM; nearly all actives have a fitted effect of over 70% in size).
Assay [11] is described as follows: qHTS of pediatric cancer cell lines to identify multiple opportunities for drug repurposing: Primary screen for TC32 cells (AID 1347089). Further: nearly all actives have a fitted effect of over 60% in size. Summed up: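 Measured quantity: luminescence from CellTiter-Glo, reflecting metabolically active TC32 cells following 48 h of compound. Curves came straight from multi-point titrations, with 8 or 11 points in primary and 11 in confirmatory screening.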

A short description of assay [12]: qHTS of pediatric cancer cell lines to identify multiple opportunities for drug repurposing: Primary screen for A673 cells (AID 1347092). Further: nearly all actives have a fitted effect of over 45% in size. Summed up: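 Cells are plated, rested 5 h, dosed by pintool, incubated 48 h, then lysed with CellTiter-Glo and read by luminescence. DMSO is the neutral control; bortezomib at 2.3 uM final is the positive control.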
Assay [13] is described as follows: qHTS of pediatric cancer cell lines to identify multiple opportunities for drug repurposing: Primary screen for SK-N-MC cells (AID 1347093). Further: potency means the concentration at half of the fitted maximal effect. The method, boiled down: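 Metabolically active cells were quantified by ATP-dependent luminescence (CellTiter-Glo, 15 min at room temperature) following 48 h treatment. Cells had been plated at 500-1,000 per well and settled for 5 h beforehand.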

Assay [14] is described as follows: Natriuretic polypeptide receptor (hNpr1) antagonism - Pilot counterscreen GloSensor control cell line (AID 1347045; calls by dose curve; further: series mostly up to about 38 µM). The method, boiled down:
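Cells were first seeded and incubated overnight at 37C, then loaded with 2% GloSensor substrate for 2 h. Compounds were added for 30 min at room temperature, followed by a baseline read, 50 uM SNP and a final read after 20 min.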
(In general: The purpose of a counterscreen is to sort out artefacts and off-target activity.)

The target in assay [15] is Atrial natriuretic peptide receptor 1 (Homo sapiens) (UniProt P16066). Description: Natriuretic polypeptide receptor (hNpr1) antagonism - Pilot screen (AID 1347049; calls by dose curve;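 further: HEK293 cells with hNpr1 and GloSensor cGMP luciferase stimulated by 0.1 nM hNppA; agonist-evoked cGMP luminescence read 20 min after hNppA addition; series mostly up to about 58 µM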). Summed up:
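Receptor antagonism read as cGMP-dependent luminescence in hNpr1/pGS-40F HEK293 cells: pre-read after 30 min compound exposure, post-read 20 min after hNppA agonist at 0.1 nM final, all at room temperature, protected from light; A-71915 titration as control.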

Assay [16] concerns the target Atrial natriuretic peptide receptor 2 (Homo sapiens) (UniProt P20594). Kind of assay: Natriuretic polypeptide receptor (hNpr2) antagonism - Pilot subtype selectivity assay (AID 1347050; calls by dose curve). Summed up:
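Antagonist mode: compounds (LOPAC1280, seven 1:5 dilutions) added 30 min before 1 nM hNppC stimulation of hNpr2-HEK293 cGMP-sensor cells; luminescence read before and 20 min after agonist at ambient temperature.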

For assay [17], the target named is Parathyroid hormone/parathyroid hormone-related peptide receptor (Homo sapiens) (UniProt Q03431). Description: qHTS for PTHR1 Agonists: Optimization Screen against the NCGC LOPAC library (AID 1347079).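 Further: GloSensor cAMP luminescence in HEK-293 GP2 cells expressing human PTHR1 with IBMX.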 The method, boiled down:
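HEK-293 GP2 cells, PTHR1 + GloSensor cAMP; 3000 cells/well, o/n. Luciferin + IBMX 0.5mM each (stock), 1 hr 37C. Cpd titration, 1 hr 37C. Lum after 15 min RT. Ctrl M-PTH(1-15) top 10uM.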

A short description of assay [18]: qHTS of pediatric cancer cell lines to identify multiple opportunities for drug repurposing: Primary screen for DAOY cells (AID 1347090). Further: series mostly up to about 46 µM; nearly all actives have a fitted effect of over 55% in size. Summed up:
(§1)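 Cell viability, CellTiter-Glo luminescence; 500-1,000 cells/well, 8- or 11-point titration, 48 h compound exposure at 37 degrees C, 5% CO2. Controls: DMSO neutral, bortezomib 2.3 µM final as positive.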

Assay [19] in a line: qHTS of pediatric cancer cell lines to identify multiple opportunities for drug repurposing: Primary screen for SJ-GBM2 cells (AID 1347091). The method, boiled down: as §1

Sequence of Atrial natriuretic peptide receptor 1 (Homo sapiens) (P16066 whole entry, looked up): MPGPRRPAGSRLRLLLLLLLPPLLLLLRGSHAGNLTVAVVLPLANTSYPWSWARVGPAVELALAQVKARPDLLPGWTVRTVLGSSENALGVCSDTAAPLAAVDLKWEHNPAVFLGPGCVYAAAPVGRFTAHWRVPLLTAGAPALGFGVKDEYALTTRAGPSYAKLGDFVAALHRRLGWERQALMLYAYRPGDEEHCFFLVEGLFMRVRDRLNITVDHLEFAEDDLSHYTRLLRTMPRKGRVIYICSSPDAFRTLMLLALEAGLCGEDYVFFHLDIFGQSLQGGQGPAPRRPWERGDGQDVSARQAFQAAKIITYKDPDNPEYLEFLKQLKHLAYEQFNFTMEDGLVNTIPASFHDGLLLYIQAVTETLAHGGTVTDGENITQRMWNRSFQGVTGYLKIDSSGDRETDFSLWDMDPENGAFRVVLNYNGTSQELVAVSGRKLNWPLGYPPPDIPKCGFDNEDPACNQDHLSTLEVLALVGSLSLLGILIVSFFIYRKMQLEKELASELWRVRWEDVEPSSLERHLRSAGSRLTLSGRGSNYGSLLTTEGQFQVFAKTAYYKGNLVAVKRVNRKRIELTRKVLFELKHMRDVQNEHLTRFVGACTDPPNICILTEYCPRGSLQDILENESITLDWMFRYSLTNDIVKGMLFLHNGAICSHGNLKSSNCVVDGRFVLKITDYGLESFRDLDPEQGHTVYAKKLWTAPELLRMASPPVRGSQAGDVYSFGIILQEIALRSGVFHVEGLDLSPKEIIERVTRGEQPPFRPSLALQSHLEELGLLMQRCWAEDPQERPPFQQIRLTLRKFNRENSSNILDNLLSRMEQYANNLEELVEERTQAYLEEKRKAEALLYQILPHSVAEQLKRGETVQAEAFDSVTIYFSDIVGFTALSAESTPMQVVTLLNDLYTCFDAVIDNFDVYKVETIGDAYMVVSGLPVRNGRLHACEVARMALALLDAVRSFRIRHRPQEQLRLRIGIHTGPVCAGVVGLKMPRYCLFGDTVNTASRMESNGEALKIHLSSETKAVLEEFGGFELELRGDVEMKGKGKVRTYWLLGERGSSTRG
Sequence of Nucleoprotein (Lymphocytic choriomeningitis virus (strain Armstrong)) (P09992 whole entry, looked up): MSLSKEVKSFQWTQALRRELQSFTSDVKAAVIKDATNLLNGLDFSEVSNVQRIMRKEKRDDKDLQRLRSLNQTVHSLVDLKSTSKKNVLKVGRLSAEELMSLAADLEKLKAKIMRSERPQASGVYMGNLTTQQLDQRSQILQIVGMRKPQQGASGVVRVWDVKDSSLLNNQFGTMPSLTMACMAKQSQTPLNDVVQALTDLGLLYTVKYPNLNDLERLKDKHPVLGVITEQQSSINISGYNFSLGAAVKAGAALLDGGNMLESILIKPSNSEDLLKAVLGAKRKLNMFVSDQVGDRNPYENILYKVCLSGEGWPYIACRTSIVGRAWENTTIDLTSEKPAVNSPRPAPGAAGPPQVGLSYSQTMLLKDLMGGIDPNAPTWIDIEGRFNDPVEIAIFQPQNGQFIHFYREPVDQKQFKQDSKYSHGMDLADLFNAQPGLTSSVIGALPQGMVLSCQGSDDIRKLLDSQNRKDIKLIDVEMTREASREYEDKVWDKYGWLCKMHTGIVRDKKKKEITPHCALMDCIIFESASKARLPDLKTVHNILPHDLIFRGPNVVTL
Sequence of Parathyroid hormone/parathyroid hormone-related peptide receptor (Homo sapiens) (Q03431 whole entry, looked up): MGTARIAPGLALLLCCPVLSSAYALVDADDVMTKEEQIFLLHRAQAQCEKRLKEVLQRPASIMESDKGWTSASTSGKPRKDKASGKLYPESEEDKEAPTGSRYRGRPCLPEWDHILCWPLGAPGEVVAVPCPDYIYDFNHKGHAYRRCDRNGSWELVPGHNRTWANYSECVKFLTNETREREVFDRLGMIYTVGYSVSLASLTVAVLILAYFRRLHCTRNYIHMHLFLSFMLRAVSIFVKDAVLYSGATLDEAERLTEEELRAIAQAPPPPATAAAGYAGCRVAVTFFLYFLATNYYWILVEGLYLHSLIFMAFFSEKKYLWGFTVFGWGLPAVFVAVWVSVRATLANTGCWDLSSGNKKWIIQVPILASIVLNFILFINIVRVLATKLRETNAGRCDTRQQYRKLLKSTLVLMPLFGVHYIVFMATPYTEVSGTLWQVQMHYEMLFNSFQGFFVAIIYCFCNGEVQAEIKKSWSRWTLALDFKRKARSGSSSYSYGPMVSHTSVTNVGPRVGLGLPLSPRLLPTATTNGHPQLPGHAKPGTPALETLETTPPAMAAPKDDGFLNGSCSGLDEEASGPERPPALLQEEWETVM
T1 sequence (P78324 whole entry, looked up, the tested form may be a part): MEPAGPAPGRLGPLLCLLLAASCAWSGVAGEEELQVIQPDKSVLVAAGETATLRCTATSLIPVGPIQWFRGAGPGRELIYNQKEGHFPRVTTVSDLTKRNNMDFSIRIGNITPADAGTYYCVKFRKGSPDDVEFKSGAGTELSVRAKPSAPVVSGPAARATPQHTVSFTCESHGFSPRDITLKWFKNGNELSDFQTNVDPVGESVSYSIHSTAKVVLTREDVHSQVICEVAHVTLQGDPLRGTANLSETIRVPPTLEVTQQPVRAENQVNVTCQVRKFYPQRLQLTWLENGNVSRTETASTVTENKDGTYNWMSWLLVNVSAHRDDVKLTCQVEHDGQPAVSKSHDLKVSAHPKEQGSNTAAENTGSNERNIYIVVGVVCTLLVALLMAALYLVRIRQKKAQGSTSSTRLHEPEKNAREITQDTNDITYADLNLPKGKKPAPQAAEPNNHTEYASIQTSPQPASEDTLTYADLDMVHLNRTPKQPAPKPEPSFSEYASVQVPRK
T1 sequence (Q08722 whole entry, looked up, the tested form may be a part): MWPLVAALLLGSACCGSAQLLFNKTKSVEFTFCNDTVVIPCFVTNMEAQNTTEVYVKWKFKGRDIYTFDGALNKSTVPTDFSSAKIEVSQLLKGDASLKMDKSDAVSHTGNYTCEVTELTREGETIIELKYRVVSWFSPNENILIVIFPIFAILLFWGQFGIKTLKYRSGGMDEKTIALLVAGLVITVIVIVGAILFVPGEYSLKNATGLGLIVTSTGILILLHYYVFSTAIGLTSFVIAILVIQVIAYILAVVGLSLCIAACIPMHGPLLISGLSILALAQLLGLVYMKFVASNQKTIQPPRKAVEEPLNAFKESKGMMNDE
Sequence of Atrial natriuretic peptide receptor 2 (Homo sapiens) (P20594 whole entry, looked up): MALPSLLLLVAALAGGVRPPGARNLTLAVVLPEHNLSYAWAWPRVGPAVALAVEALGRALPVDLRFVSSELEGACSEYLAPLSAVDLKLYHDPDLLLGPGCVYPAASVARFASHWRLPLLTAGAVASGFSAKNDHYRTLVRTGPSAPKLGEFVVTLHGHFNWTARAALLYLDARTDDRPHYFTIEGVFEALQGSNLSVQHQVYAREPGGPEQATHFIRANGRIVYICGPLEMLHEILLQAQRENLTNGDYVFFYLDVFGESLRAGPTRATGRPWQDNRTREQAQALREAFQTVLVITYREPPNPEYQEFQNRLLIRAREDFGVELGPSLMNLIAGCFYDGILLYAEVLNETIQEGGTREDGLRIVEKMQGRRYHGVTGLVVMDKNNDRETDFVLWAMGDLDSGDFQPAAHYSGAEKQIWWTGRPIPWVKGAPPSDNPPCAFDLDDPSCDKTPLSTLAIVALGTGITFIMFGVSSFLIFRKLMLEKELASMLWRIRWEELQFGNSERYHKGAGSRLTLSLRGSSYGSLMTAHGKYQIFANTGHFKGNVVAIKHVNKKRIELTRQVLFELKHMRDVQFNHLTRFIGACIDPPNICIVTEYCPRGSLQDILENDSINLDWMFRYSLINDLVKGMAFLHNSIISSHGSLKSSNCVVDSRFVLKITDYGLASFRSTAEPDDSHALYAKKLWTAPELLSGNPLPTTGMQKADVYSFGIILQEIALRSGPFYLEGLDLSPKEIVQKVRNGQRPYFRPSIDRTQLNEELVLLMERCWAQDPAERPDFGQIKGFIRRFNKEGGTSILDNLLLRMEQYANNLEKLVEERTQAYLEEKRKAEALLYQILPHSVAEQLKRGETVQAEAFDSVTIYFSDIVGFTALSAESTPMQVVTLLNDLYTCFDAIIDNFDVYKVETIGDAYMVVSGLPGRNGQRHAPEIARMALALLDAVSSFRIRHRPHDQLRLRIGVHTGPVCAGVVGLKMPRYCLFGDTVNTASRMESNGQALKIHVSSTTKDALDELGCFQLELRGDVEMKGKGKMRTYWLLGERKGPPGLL

With `Cn1c(CCCC(=O)O)nc2cc(N(CCCl)CCCl)ccc21`, the Potency entry in assay [1], in assay [2], in [7], in assay [8], in [9] and in assay [10] was “inactive” throughout. Further, the Potency result in assay [11] and in assay [12] was “inactive” in each case. Besides, the Potency entry in assay [3] is “inactive and 20.9 µM (active)”; in assay [13] it was 26.4 µM (active). For the same molecule, the outcome in assay [4], in assay [5] and in assay [6] was inactive.
On to `NCC1(CC(=O)O)CCCCC1`, for which the Potency entry in assay [2], in assay [14], in [15], in assay [16], in [3] and in [7] was “inactive” throughout. Moreover, the Potency result in [8], in assay [9], in assay [10], in [11], in assay [18] and in assay [19] was “inactive” in each case. Further, the Potency entry in assay [12] was “inactive”. Besides, the outcome in assay [4], in assay [5], in assay [6] and in [17] was inactive.
For `c1ccc(C2CC2)c(OCC2=NCCN2)c1`, the Potency result in assay [2], in assay [14], in assay [15], in assay [16], in assay [3] and in assay [7] was “inactive” each time. In addition, the Potency result in [8], in [9], in assay [10], in assay [11], in [18] and in assay [19] was “inactive” throughout. Also, the Potency result in assay [12] and in assay [13] was “inactive” each time. Also, the outcome in assay [4], in assay [5], in assay [6] and in assay [17] was inactive.
On to `NCC(O)c1ccc(O)cc1` (stereo not drawn), for which the Potency result in assay [2], in [14], in assay [15], in assay [16], in [3] and in assay [7] was “inactive” throughout. Also, the Potency entry in assay [8], in assay [9], in assay [10], in assay [11], in [18] and in [19] was “inactive” each time. Further, the Potency entry in assay [12] was “inactive”. Further, the outcome in [4], in [5], in assay [6] and in assay [17] was inactive.
For the molecule `Nc1ccncc1`, the Potency result in assay [2], in assay [14], in [15], in assay [16], in [3] and in assay [7] was “inactive” each time. For the same molecule, the Potency result in assay [8], in [9], in assay [10], in assay [11], in assay [18] and in [19] was “inactive” throughout. Further, the Potency entry in assay [12] and in [13] was “inactive” in each case. Moreover, the outcome in [4], in assay [5], in [6] and in [17] was inactive.
Turning to `Cc1cccc(C)c1NC1=NCCCS1`, the Potency result in assay [2], in [14], in [16], in [3], in assay [7] and in assay [8] was “inactive” each time. The Potency result in assay [9], in [10], in [11], in [18], in assay [19] and in assay [12] was “inactive” each time. In addition, the result in [4], in [5], in assay [6] and in assay [17] was inactive.
As to `Cc1ncc(CNC(=O)N(CCCl)N=O)c(N)n1`, the Potency result in assay [2], in assay [14], in [15], in assay [16], in [3] and in assay [7] was “inactive” in each case. Also, the Potency result in assay [8], in [9], in [10] and in [18] was “inactive” each time. The outcome in assay [4], in assay [5], in assay [6] and in [17] was inactive.
